# Results from PubChem BioAssay (NCI).
# Values joined by “and” are separate entries in the source; they are usually repeats but may differ in a detail not shown here. Identical values can stand only once. The panel holds about 83,000 compounds, 20% with a hit somewhere; the sample as a whole holds those more often.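 Results are percent growth after 48 hours of single-concentration exposure. 100 means growth as in untreated cells, lower positive values show inhibition; negative values down to -100 show cell death.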 Active and inactive are the calls of the source. How the source made its calls: active means growth percent below 10; inactive means the rest.
# System: MDA-MB-468 breast
# Assay: NCI-60 one-dose screen, 48 h (100 = growth as untreated, 0 = no growth, -100 = all killed)
# Details: 10 µM unless noted
row,Structure (SMILES),growth
1,CC(C)n1nc(-c2ccc3oc(N)nc3c2)c2c(N)ncnc21,-34.1% (active)
2,CCc1nn(Cc2ccccc2)c2nc(C)c(CCc3ccccc3)c(Cl)c12,88.3% (inactive)
3,Nc1nc(-c2cccc([N+](=O)[O-])c2)c(N=Nc2cccc([N+](=O)[O-])c2)s1,62% (inactive)
4,COc1ccc(-c2nnc(N3CCN(C(=O)CN4CCN(c5ccccc5)CC4)CC3)nc2-c2ccc(OC)cc2)cc1,41.4% (inactive)
5,N#C/C(=C\c1ccc([N+](=O)[O-])cc1)n1nnc2cc(F)c(F)cc21,-40% (active)
6,COc1ccc(-c2cc(-c3cc(OC)c(OC)c(OC)c3)nc(N3CCOCC3)c2C#N)cc1,76% (inactive)
7,Cn1c2ccccc2c2c3c(c4c5cc(Br)ccc5n(C)c4c21)C(=O)N(O)C3=O,-0.278% (active)
8,O=C(CCl)N(O)c1ccc(/C=C/c2ccccc2)cc1,25% (inactive) and 6.6% (active)
9,[O-][n+]1c2ccccc2[n+]([O-])c2c3ccccc3[nH]c21,-36.6% (active)
10,CCc1ccc(-c2cn3ccnc3c(-c3ccc4ncn(Cc5ccccc5)c4c3)n2)cc1,82.8% (inactive)
11,N=c1ccn2c(n1)OC1C(O)C(CO)OC12 (stereo unspecified),6.2% (active)
12,CSc1nc2c(c(=O)[nH]1)C(c1ccc(C)cc1)C=C(C(=O)O)N2 (stereo unspecified),114% (inactive)
13,COc1ccc(S(=O)(=O)Nc2ccc(OCc3nnc(-c4ccc(Cl)cc4)o3)c(F)c2)cc1,15.2% (inactive)
14,C#CCn1cnc2cnc(Nc3cccc(NC(=O)CCl)c3)nc21,-17.3% [6.25 µM] (active)
15,Nc1cc(Br)cc2c1[nH]c(=O)c1ccccc12,-8.15% (active)
16,COc1cccc(C2CC(=O)Nc3cc4c(cc32)OCO4)c1OC (stereo unspecified),73.2% (inactive)
17,C(=N/Nc1ncc(-c2cc3cc(-c4ccccc4)ccc3o2)s1)/c1cccs1,77.6% (inactive)
18,BrC(Br)(Br)c1cnc2ccccc2n1,-24.8% (active)
19,COc1ccc(/C=C(\C#N)n2nnc3ccc(Cl)cc32)cc1,28.9% (inactive)
20,O=C(N/N=C/C=C/c1ccc([N+](=O)[O-])o1)c1cc2ccccc2cc1O,-65% (active)
21,O=C(COc1ccc(-c2nc3ccccc3[nH]2)cc1)N=Nc1c(O)[nH]c2ccccc12,34.5% (inactive)
22,c1ccc(-c2nnc(-c3ccccn3)s2)nc1,23.5% (inactive)
23,CCN(CC)c1nc(SCc2ccccc2Cl)ncc1C,69.6% (inactive)
24,S=C(Nc1ccc(C2=NCCN2)cc1)Nc1ccc(C2=NCCN2)cc1,67.6% (inactive)
25,CC1c2ccccc2N(S(=O)(=O)c2ccccc2)C1C (stereo unspecified),37.9% (inactive)
26,NC(N)=NC(N)=NCCCc1ccccc1,-0.206% [100 µM] (active)
